The whole screen tested about 310,000 compounds, of which about 14,000 (4.5%) showed an effect of 50% or more. Effects have a minus sign here. The sample as a whole holds a higher share of strong results than the screen did.
biological target: human ether-à-go-go-related gene (hERG) potassium channel (human, UniProt Q12809); experiment: primary screen, population patch clamp on CHO cells stably expressing hERG; higher = less effect of the substance
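Note: peak tail current of the secondary pulse compared with the same well before compound.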

Chain of human ether-à-go-go-related gene (hERG) potassium channel (Q12809 whole entry, looked up): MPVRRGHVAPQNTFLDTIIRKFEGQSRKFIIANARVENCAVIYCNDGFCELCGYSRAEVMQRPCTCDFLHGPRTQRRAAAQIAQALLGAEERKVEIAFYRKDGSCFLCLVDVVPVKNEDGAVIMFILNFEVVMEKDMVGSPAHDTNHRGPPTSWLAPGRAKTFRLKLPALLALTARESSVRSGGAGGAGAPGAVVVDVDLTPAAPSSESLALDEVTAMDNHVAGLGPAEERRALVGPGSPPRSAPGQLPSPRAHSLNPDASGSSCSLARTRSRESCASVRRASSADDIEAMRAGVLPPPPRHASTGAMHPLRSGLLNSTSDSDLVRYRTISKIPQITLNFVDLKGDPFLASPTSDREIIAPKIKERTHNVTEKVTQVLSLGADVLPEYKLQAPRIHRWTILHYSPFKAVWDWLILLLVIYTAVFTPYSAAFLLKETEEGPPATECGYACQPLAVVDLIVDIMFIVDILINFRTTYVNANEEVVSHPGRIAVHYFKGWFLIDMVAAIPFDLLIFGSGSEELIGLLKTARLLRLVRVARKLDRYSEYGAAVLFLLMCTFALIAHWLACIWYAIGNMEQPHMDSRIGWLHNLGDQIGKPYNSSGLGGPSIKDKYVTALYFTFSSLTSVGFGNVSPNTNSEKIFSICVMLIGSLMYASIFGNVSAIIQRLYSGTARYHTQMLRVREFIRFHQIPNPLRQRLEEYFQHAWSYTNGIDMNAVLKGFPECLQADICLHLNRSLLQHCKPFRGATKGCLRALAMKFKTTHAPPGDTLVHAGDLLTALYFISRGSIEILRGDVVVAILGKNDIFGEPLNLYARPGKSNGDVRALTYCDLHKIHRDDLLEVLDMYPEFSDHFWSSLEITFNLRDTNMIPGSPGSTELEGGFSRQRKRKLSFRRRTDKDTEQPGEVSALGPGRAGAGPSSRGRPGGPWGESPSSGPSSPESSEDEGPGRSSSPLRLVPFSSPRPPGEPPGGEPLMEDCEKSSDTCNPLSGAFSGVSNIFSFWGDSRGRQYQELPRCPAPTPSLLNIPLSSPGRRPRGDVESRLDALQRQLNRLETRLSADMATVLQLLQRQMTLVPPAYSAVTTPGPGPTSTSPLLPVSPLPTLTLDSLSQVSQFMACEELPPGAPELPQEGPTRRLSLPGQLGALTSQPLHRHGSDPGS

First: O=C(Oc1coc(CSc2ncccn2)cc1=O)c1ccccc1[N+](=O)[O-]
Second: O=C(Oc1coc(CSc2ncccn2)cc1=O)c1cccc([N+](=O)[O-])c1
The “hERG current change (%, negative = inhibition) at 10uM” value of the first is higher: 14.4% for the first, -81.3% for the second.

Compared with `Cc1cc(C)nc(SCc2cc(=O)c(OC(=O)c3cccc([N+](=O)[O-])c3)co2)n1`, `CC(=O)N=c1c(C#N)cc2c(=O)n3cccc(C)c3nc2n1Cc1ccco1` is lower in “hERG current change (%, negative = inhibition) at 10uM” value: -32.5% for the first, -35.3% for the second.

First: CC(=O)N=c1c(C#N)cc2c(=O)n3ccccc3nc2n1Cc1ccccc1
Second: Cc1cccn2c(=O)c3cc(C#N)c(=NC(=O)c4ccccc4)n(Cc4ccco4)c3nc12
The “hERG current change (%, negative = inhibition) at 10uM” value of the first is higher: -40.2% for the first, -40.3% for the second.

First: Cn1c(=NC(=O)c2ccco2)sc2ccccc21
Second: CC(C)n1c(=NC(=O)c2ccco2)c(C#N)cc2c(=O)n3ccccc3cc21
The “hERG current change (%, negative = inhibition) at 10uM” value of the first is higher: 11.6% for the first, -52.2% for the second.

First: Cc1ccccc1C(=O)N=c1c(C#N)cc2c(=O)n3cccc(C)c3nc2n1Cc1ccco1
Second: Cc1cccc(C(=O)N=c2c(C#N)cc3c(=O)n4cccc(C)c4nc3n2Cc2ccco2)c1
The “hERG current change (%, negative = inhibition) at 10uM” value of the first is higher: -46.2% for the first, -65% for the second.

First: Cc1cccn2c(=O)c3cc(C#N)c(=NC(=O)c4ccco4)n(Cc4ccco4)c3nc12
Second: Cc1c(C(=O)Nc2ccc(Cl)cc2)c2ccccn2c1CCc1ccncc1
The “hERG current change (%, negative = inhibition) at 10uM” value of the first is lower: -55.4% for the first, -5.68% for the second.

Compared with `CCO[C@@H]1OC(C(=O)NCc2ccccc2)=C[C@H](C(C)(C)C)[C@H]1CCCO`, `CCN(Cc1ccccc1)Cc1c(F)cccc1F` is higher in “hERG current change (%, negative = inhibition) at 10uM” value: -10.5% for the first, -0.224% for the second.

Compared with `O=C(OCCN1C(=O)c2ccccc2C1=O)c1cc2ccccc2o1`, `CCOC(=O)C1CCCN(C(=O)c2cc(Nc3ccc(OC)c(OC)c3)nc3ccccc23)C1` (stereo not drawn) is lower in “hERG current change (%, negative = inhibition) at 10uM” value: 1.62% for the first, -14.9% for the second.

Going from `CC1CCCC(C(=O)O)N1C(=O)CCSC(=O)c1ccccc1` (stereo not drawn) to `CC1CCCC(C)N1C(=O)COC(=O)C1CCN(S(=O)(=O)c2c(Cl)cccc2Cl)CC1` (stereo not drawn), the “hERG current change (%, negative = inhibition) at 10uM” value falls from -0.246% to -30.1%.

Compared with `O=S(=O)(c1cccs1)N1CN(Cc2ccc(Cl)cc2)c2nc3ccccc3nc21`, `OC(COc1ccc2ccccc2c1)CN1CCN(c2ccc(F)cc2)CC1` (stereo not drawn) is lower in “hERG current change (%, negative = inhibition) at 10uM” value: 3.75% for the first, -28% for the second.

Going from `Cc1ccc2c(c1)c1c(n2CC(O)CN2CCC(C)CC2)CCCC1` (stereo not drawn) to `Cc1ccc2c(c1)c1c(n2CC(O)CN2CCOCC2)CCCC1.Cl` (stereo not drawn), the “hERG current change (%, negative = inhibition) at 10uM” value rises from -58.1% to 9.32%.

Going from `Cc1ccc2c(c1)c1c(n2CC(O)CNC2CCCCC2)CCCC1.Cl` (stereo not drawn) to `Cc1ccc2c(c1)c1c(n2CC(O)CN2CCCCC2C)CCCC1` (stereo not drawn), the “hERG current change (%, negative = inhibition) at 10uM” value falls from -37.4% to -42.6%.

First: Cc1ccc2c(c1)c1c(n2CC(O)CNC(CO)(CO)CO)CCCC1 (stereo not drawn)
Second: Cc1ccc2c(c1)c1c(n2CC(O)CN2CCCCCC2)CCCC1.Cl (stereo not drawn)
The “hERG current change (%, negative = inhibition) at 10uM” value of the first is higher: 0.531% for the first, -65.6% for the second.

Compared with `Fc1ccc(N/N=C(/c2ccccc2)c2ccccn2)cc1`, `OC(CSc1ccccc1Cl)CN1CCN(c2ccc(F)cc2)CC1` (stereo not drawn) is lower in “hERG current change (%, negative = inhibition) at 10uM” value: -12.5% for the first, -57.4% for the second.

First: CCOC(=O)N1CCN(C(=O)COC(=O)C2CCN(S(=O)(=O)c3c(C)c(C)cc(C)c3C)CC2)CC1
Second: CCOC(=O)N1CCN(C(=O)COC(=O)C2CCN(S(=O)(=O)c3ccc(C)c(C)c3)CC2)CC1
The “hERG current change (%, negative = inhibition) at 10uM” value of the first is higher: -51.9% for the first, -62.1% for the second.

First: Cc1ccc(S(=O)(=O)N2CCC(C(=O)OCC(=O)N3CCC(C)CC3)CC2)cc1C
Second: CCOC(=O)C1CCN(C(=O)COC(=O)C2CCN(S(=O)(=O)c3ccc(C)c(C)c3)CC2)CC1
The “hERG current change (%, negative = inhibition) at 10uM” value of the first is higher: 7.85% for the first, -3.24% for the second.

Compared with `CCOC(=O)N1CCN(C(=O)COC(=O)C2CCN(S(=O)(=O)c3c(Cl)cccc3Cl)CC2)CC1`, `CC1CCCN(C(=O)COC(=O)C2CCN(S(=O)(=O)c3c(Cl)cccc3Cl)CC2)C1` (stereo not drawn) is lower in “hERG current change (%, negative = inhibition) at 10uM” value: -38.1% for the first, -39.4% for the second.

First: CCOC(=O)N1CCN(C(=O)C2CCN(S(=O)(=O)c3c(C)cc(C)cc3C)CC2)CC1
Second: CC1CCCCN1C(=O)COC(=O)C1CCN(S(=O)(=O)c2c(Cl)cccc2Cl)CC1 (stereo not drawn)
The “hERG current change (%, negative = inhibition) at 10uM” value of the first is higher: -22.9% for the first, -56.4% for the second.

First: CC(=O)Nc1ccc(Oc2cc(NC(C)=O)cc([N+](=O)[O-])c2)cc1
Second: CCOC(=O)c1c(NC(=O)CC2Nc3ccccc3NC2=O)sc(C)c1C (stereo not drawn)
The “hERG current change (%, negative = inhibition) at 10uM” value of the first is lower: 6.36% for the first, 10.6% for the second.

First: COc1ccc(OCC(O)CN2CCN(c3ccc(Cl)cc3)CC2)cc1 (stereo not drawn)
Second: COc1cccc(OCC(O)CN2CCN(c3ccc(Cl)cc3)CC2)c1 (stereo not drawn)
The “hERG current change (%, negative = inhibition) at 10uM” value of the first is higher: -30.7% for the first, -71.9% for the second.

Compared with `COc1cccc(OCC(O)CN2CCN(c3ccc(F)cc3)CC2)c1.Cl` (stereo not drawn), `COc1cccc(OCC(O)CN2CCN(c3ccccc3)CC2)c1.Cl` (stereo not drawn) is higher in “hERG current change (%, negative = inhibition) at 10uM” value: -58.6% for the first, -43.4% for the second.

First: COc1cccc(OCC(O)CN2CCN(c3ccccc3)CC2)c1 (stereo not drawn)
Second: COc1ccc(N2CCN(CC(O)COc3c(OC)cccc3OC)CC2)cc1.Cl (stereo not drawn)
The “hERG current change (%, negative = inhibition) at 10uM” value of the first is lower: -45.2% for the first, -35.3% for the second.

Compared with `OC(CSc1c(Cl)cccc1Cl)CN1CCN(c2ccc(F)cc2)CC1` (stereo not drawn), `COc1cccc(OC)c1OCC(O)CN1CCN(c2ccc(F)cc2)CC1.Cl` (stereo not drawn) is lower in “hERG current change (%, negative = inhibition) at 10uM” value: -40.3% for the first, -74.9% for the second.

Going from `OC(CSc1ccccc1Cl)CN1CCN(c2ccccc2F)CC1` (stereo not drawn) to `CCOC(=O)N1CCN(CC(O)COc2c(OC)cccc2OC)CC1.Cl` (stereo not drawn), the “hERG current change (%, negative = inhibition) at 10uM” value rises from -30.7% to 2.85%.

Source: article PMC4336329 (PLoS ONE, 2015)
